Measured values from PubChem BioAssay AID1949 (Southern Research Institute, 2009).
Among all 100,000 compounds or so, about 1,600 (1.6%) were called active. Inconclusive results (about 3%) are left out. No rule for the calls is given here. Not all results are given here.

Assay: Mycobacterium tuberculosis H37Rv growth inhibition, cell based, confirmatory dose response (AID 1949);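 as to inhibition: bacteria grown 7 days with compound before Alamar blue readout; 0% = untreated bacteria wells and 100% = bacteria with saturating antibiotic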
Conditions: M. tuberculosis H37Rv growth inhibition; active compounds read high
For `O=C(Nc1nc(-c2ccc(F)cc2)cs1)c1cccc2ccccc12`, the inhibition was 32.4% (inactive).
For `CCn1c(/C=C/c2ccco2)nc2ccccc21`, the inhibition was “inactive”.
With `COc1ccc(OC)c(N(CC(=O)Nc2ccccc2SC)S(=O)(=O)c2ccccc2)c1` the inhibition was 13.5% (inactive).
With `Cc1ccc(NS(=O)(=O)c2ccc(NS(=O)(=O)c3c(C)cc(C)cc3C)cc2)cc1` the inhibition was “inactive”.
For `COc1ccc(NC(=O)c2c(NC(=O)c3ccccc3F)sc3c2CCC3)cc1`, the inhibition was “inactive”.
In the case of `CCOC(=O)c1ccc(Oc2nc(NCc3ccccc3)nc(N(C)C)n2)cc1`, the inhibition is reported as “inactive”.
With `COC(=O)CSc1nc(C23CC4CC(CC(C4)C2)C3)cc(C(F)(F)F)c1C#N` the inhibition was 1.01% (inactive).
For `CCn1c(CC(=O)Nc2cccc(OC)c2)nnc1SCC(=O)c1ccc(Br)cc1`, the inhibition was “inactive”.
In the case of `Cc1cccc(NC(=O)c2sc3cccc(Cl)c3c2Cl)c1`, the inhibition is reported as “inactive”.
In the case of `C=CCN(CC=C)CC(O)Cn1c(C)c(C)c2ccccc21` (stereo not given), the inhibition is reported as “inactive”.
For `CCOC(=O)c1cc(-c2ccccc2)sc1NC(=O)c1ccccc1Br`, the inhibition was “inactive”.
With `O=C(Nc1c(C(=O)N2CCCCCC2)cnn1-c1ccccc1Cl)c1ccccc1Cl` the inhibition was “inactive”.
For `CCCc1ccc(C(C)NC(=O)c2ccc(C)s2)cc1` (stereo not given), the inhibition was “inactive”.
With `O=C(NCCc1ccccc1)Nc1cccc2ccccc12` the inhibition was “inactive”.
With `COCCNCCCCOc1ccc(C)cc1[N+](=O)[O-]` the inhibition was “inactive”.
In the case of `Cc1ccc(NC(=O)CCc2ccc(S(=O)(=O)NCCc3ccccc3)cc2)cc1C`, the inhibition is reported as “inactive”.
In the case of `CCOC(=O)N1CCN(C(=O)c2ccc(I)cc2)CC1`, the inhibition is reported as “inactive”.
In the case of `CC1=C(C(=O)Nc2ccccc2)C(c2ccc(I)cc2)NC(=O)N1` (stereo not given), the inhibition is reported as “inactive”.
With `CCOc1cc(CNC(CC)CO)c(Cl)cc1OCC(N)=O` (stereo not given) the inhibition was “inactive”.
In the case of `OCCNc1nc2ccccc2n1-c1ccccc1`, the inhibition is reported as 1.48% (inactive).
In the case of `O=C(CCCn1c(=S)[nH]c2ccccc2c1=O)N1CC=C(c2ccccc2)CC1`, the inhibition is reported as “inactive”.
In the case of `Cc1ccc(C(=O)Nc2ccc(C(=O)NCCCC(=O)O)cc2)o1`, the inhibition is reported as 4.21% (inactive).
With `CS(=O)(=O)N(CC(=O)Nc1ccccc1Cl)c1cccc([N+](=O)[O-])c1` the inhibition was “inactive”.
For `O=C1c2ccccc2C(=O)N1c1nnc(Sc2ccc([N+](=O)[O-])c3cccnc23)s1`, the inhibition was “inactive”.
With `OC(c1ccccc1)c1nc2ccccc2n1Cc1cccc(Cl)c1` (stereo not given) the inhibition was “inactive”.
For `CC(C)c1ccccc1NC(=O)COc1ccc(-c2ccccc2)cc1`, the inhibition was “inactive”.
In the case of `COC(=O)C1C(=O)OC(C)(C)C2CCC(C)CC12` (stereo not given), the inhibition is reported as “inactive”.
For `COc1ccc(N2C(=O)CC(N3CCN(CC(=O)NC(C)C)CC3)C2=O)cc1` (stereo not given), the inhibition was “inactive”.
With `CCOC(=O)N1CCN(C(=O)COc2cccc(C)c2C)CC1` the inhibition was “inactive”.
For `Cc1c(Cl)cccc1N1CC(O)=C(c2nc3ccccc3s2)C1=N`, the inhibition was 3.11% (inactive).
In the case of `COC(=O)c1noc(-c2ccc(F)cc2)n1`, the inhibition is reported as “inactive”.
In the case of `O=S(=O)(NCCC1=CCCCC1)c1ccccc1`, the inhibition is reported as “inactive”.
With `O=C1OCCC1Sc1nnc(-c2ccc(Br)cc2)o1` (stereo not given) the inhibition was “inactive”.
In the case of `CC(=O)Nc1ccc(NC(=O)C(C)Oc2ccc(Cl)c(C)c2)cc1` (stereo not given), the inhibition is reported as “inactive”.
With `CCOc1ccccc1OCCOCCNCc1ccccc1` the inhibition was “inactive”.
For `CCN(C(=O)c1ccccc1Br)c1ccccc1C`, the inhibition was 8.56% (inactive).
For `Fc1c(F)c(F)c(Cn2ccc(NC(=S)Nc3ccccc3C(F)(F)F)n2)c(F)c1F`, the inhibition was “inactive”.
In the case of `Cc1nc(SCc2cccc(C(=O)O)c2)nc2c1CCCC2`, the inhibition is reported as “inactive”.
With `O=C(O)c1ccccc1-c1nc(-c2ccccc2F)no1` the inhibition was “inactive”.
With `S=C(NCc1ccccc1)Nc1c(Cl)cccc1Cl` the inhibition was “inactive”.
In the case of `CC1(C)CC(=O)CC(C)(C)N1OC(=O)c1ccncc1`, the inhibition is reported as “inactive”.
For `CCOC(=O)c1ccc(NC(=O)CSc2nnc(-c3ccccc3Cl)n2CC)cc1`, the inhibition was “inactive”.
With `CCOc1cc(C)c(S(=O)(=O)NCc2cccnc2)cc1C` the inhibition was “inactive”.
For `COc1cc(S(=O)(=O)NC2CCCCC2)ccc1Cl`, the inhibition was “inactive”.
For `CCOC(=O)c1ccc(COC(=O)c2ccc(C=O)cc2)cc1`, the inhibition was 2.19% (inactive).
In the case of `CCn1c(CNC(=O)c2cccs2)nnc1SCC(=O)Nc1ccc(Br)cc1F`, the inhibition is reported as “inactive”.
In the case of `CCc1cccc(C)c1NC(=O)CN(c1cccc(Br)c1)S(C)(=O)=O`, the inhibition is reported as “inactive”.
For `CC(C)CNC(=O)c1ccccc1NC(=O)CCSc1ccccc1`, the inhibition was “inactive”.
With `O=C1C2C3C=CC(C3)C2C(=O)N1CCC(=O)N1c2ccccc2Sc2ccccc21` (stereo not given) the inhibition was “inactive”.
In the case of `COc1cccc2cc(-c3nnc(SCC(=O)Nc4cccc(SC)c4)n3C)oc12`, the inhibition is reported as 1.86% (inactive).
For `CCOc1ccc(N(CC(N)=O)S(=O)(=O)c2ccc(OC)c(OC)c2)cc1`, the inhibition was “inactive”.
In the case of `COC(=O)c1ccc(NC(=O)CN(Cc2ccccc2)S(C)(=O)=O)cc1`, the inhibition is reported as “inactive”.
In the case of `O=S(=O)(c1cccc(S(=O)(=O)N2CCCC2)c1)N1CCCC1`, the inhibition is reported as “inactive”.
In the case of `COc1ccc([N+](=O)[O-])cc1NC(=O)C1CC(=O)N=C(N)S1` (stereo not given), the inhibition is reported as 0.16% (inactive).
With `COc1ccc(N(CC(=O)Nc2ccc(F)cc2F)S(=O)(=O)c2ccc(C)c([N+](=O)[O-])c2)cc1` the inhibition was “inactive”.
With `O=S(=O)(c1ccccc1)c1ccc(COc2cccc3cccnc23)cc1` the inhibition was 1.33% (inactive).
With `COc1ccc(CNC2C3CC4CC(C3)CC2C4)cc1` (stereo not given) the inhibition was “inactive”.
With `COC(=O)c1ccc(SC2CCCCC2)c([N+](=O)[O-])c1` the inhibition was “inactive”.
With `C=CCn1c(COc2ccc(C)cc2OCC)nnc1SCC(=O)Nc1cc(C(F)(F)F)ccc1Cl` the inhibition was 1.26% (inactive).
In the case of `COc1ccccc1CNC(=S)Nc1ccc(OC)c(OC)c1`, the inhibition is reported as “inactive”.
In the case of `Cc1cccc2c(N=NC(=O)c3cccnc3)c(O)[nH]c12`, the inhibition is reported as “inactive”.
With `CC(Sc1ccc(Cl)cc1)C(=O)Nc1ccccc1C(=O)O` (stereo not given) the inhibition was “inactive”.
With `COc1ccccc1OCCCSc1nc2sc(C)c(C)c2c(=O)n1-c1ccccc1` the inhibition was “inactive”.
With `Cc1cc(C)c(C#N)c(SCC(=O)Nc2sc3c(c2C#N)CCC3)n1` the inhibition was “inactive”.
With `O=C(NCCSC1CCCCC1)c1ccc(-c2ccccc2)cc1` the inhibition was “inactive”.
With `CSc1nc(C)c(Oc2ccccc2)c(=O)n1C` the inhibition was 8.91% (inactive).
In the case of `CSc1ccc(-c2nnn(CC(=O)Nc3ccc4c(c3)OCO4)n2)cc1`, the inhibition is reported as “inactive”.
For `COc1cc(/C=C2/SC(=O)N(CC(=O)O)C2=O)cc(OC)c1OC`, the inhibition was “inactive”.
In the case of `CS(=O)(=O)N(CC(=O)NC1CCCCCC1)c1ccccc1F`, the inhibition is reported as “inactive”.
With `CCn1c(SCC(=O)Nc2ccc3c(c2)OCO3)nnc1-c1ccccc1` the inhibition was 4.1% (inactive).
